Experimental data published in PubChem BioAssay AID1159580 (chemical genetic matrix, 2015).
Values joined by “and” are separate entries in the source; they are usually repeats but may differ in a detail not shown here. Identical values can stand only once. Screen size: about 5,500 compounds; about 2,000 (36%) were called active. Roughly 18% stayed inconclusive and do not appear here. Cut-off read from the data, not from the text of the source: active = normalized growth mostly below about 0.91 (no sharp cut-off); inconclusive = no clear call, values can overlap the other calls; inactive = mostly above about 0.92. The list shows a part of the results.

Experiment: chemical genetic growth profiling, strain panel (AID 1159580);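 note: tested at 20 µM; growth read once vehicle control cultures reached saturation at 30 °C; 1 = growth at the plate median or of vehicle wells; lower values mean less growth of the strain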
Details: S. cerevisiae deletion strains, growth OD

Measured: normalized growth

Cc1ccccc1C(OCCN(C)C)c1ccccc1 (centres undefined)
inactive: locus YAL021C, strain ccr4, hits give low values 0.977 | locus YAL026C, strain drs2, hits give low values 1 | locus YAL030W, strain snc1, hits give low values 1 | locus YAL040C, strain CLN3, hits give low values 0.992 | locus YBL061C, strain skt5, hits give low values 1 | locus YBR009C, strain hhf1, hits give low values 0.996 | locus YBR021W, strain FUR4, hits give low values 0.913 | locus YBR023C, strain chs3, hits give low values 1.01 | locus YBR171W, strain sec66, hits give low values 1.01 | locus YBR229C, strain ROT2, hits give low values 1 | locus YBR231C, strain swc5, hits give low values 1 | locus YBR279W, strain paf1, hits give low values 0.993 | locus YCL011C, strain gbp2, hits give low values 1.01 | locus YCL016C, strain dcc1, hits give low values 1.01 | locus YCL029C, strain bik1, hits give low values 1.01 | locus YCL061C, strain MRC1 (second series), hits give low values 0.987 | locus YCL061C, strain MRC1, hits give low values 1.01 | locus YCL069W, strain vba3, hits give low values 1.01 | locus YCR088W, strain abp1, hits give low values 1 | locus YDL005C, strain med2, hits give low values 0.986 | locus YDL035C, strain GPR1, hits give low values 1.01 | locus YDL040C, strain nat1, hits give low values 1.01 | locus YDL074C, strain BRE1, hits give low values 0.959 | locus YDL101C, strain DUN1, hits give low values 1 | locus YDL134C, strain PPH21, hits give low values 1.01 | locus YDL185W, strain tfp1, hits give low values 1.02 | locus YDL192W, strain arf1, hits give low values 1.01 | locus YDR001C, strain nth1, hits give low values 1.01 | locus YDR069C, strain doa4, hits give low values 0.994 | locus YDR101C, strain arx1, hits give low values 1.01 | locus YDR137W, strain rgp1, hits give low values 1.07 | locus YDR150W, strain NUM1, hits give low values 0.994 | locus YDR159W, strain sac3, hits give low values 1.01 | locus YDR162C, strain NBP2, hits give low values 0.993 | locus YDR195W, strain ref2 0.996 | locus YDR297W, strain sur2, hits give low values 1.01 | locus YDR318W, strain mcm21, hits give low values 1.02 | locus YDR334W, strain swr1, hits give low values 1.01 | locus YDR335W, strain msn5, hits give low values 1 | locus YDR363W, strain ESC2, hits give low values 0.998 | locus YDR388W, hits give low values 1.01 | locus YDR392W, strain spt3, hits give low values 0.966 | locus YDR502C, strain sam2, hits give low values 1.01 | locus YEL003W, strain gim4, hits give low values 0.981 | locus YEL037C, strain rad23, hits give low values 0.999 | locus YEL061C, strain CIN8 (second series), hits give low values 1.01 | locus YEL061C, strain CIN8, hits give low values 1 | locus YER002W, strain NOP16, hits give low values 1.01 | locus YER015W, strain faa2, hits give low values 1 | locus YER016W, strain bim1, hits give low values 0.998 | locus YER110C, hits give low values 1.01 | locus YER111C, strain swi4, hits give low values 1 | locus YER155C, strain BEM2 (second series), hits give low values 1.01 | locus YER155C, strain BEM2, hits give low values 1.01 | locus YER167W, strain BCK2, hits give low values 1 | locus YFR010W, strain ubp6, hits give low values 1 | locus YGL078C, strain dbp3, hits give low values 1 | locus YGL086W, strain mad1, hits give low values 0.994 | locus YGL167C, strain pmr1, hits give low values 1.01 | locus YGL173C, strain kem1, hits give low values 0.994 | locus YGL227W, strain vid30, hits give low values 1.02 | locus YGL240W, strain doc1, hits give low values 0.994 | locus YGL248W, strain PDE1, hits give low values 1 | locus YGL253W, strain hxk2, hits give low values 1.01 | locus YGR078C, strain PAC10, hits give low values 1 | locus YGR135W, strain pre9, hits give low values 1 | locus YGR252W, strain gcn5, hits give low values 0.902 | locus YHR013C, strain ard1, hits give low values 0.986 | locus YHR027C, strain rpn1, hits give low values 0.997 | locus YHR030C, strain SLT2, hits give low values 1 and 0.992 | locus YHR079C, strain IRE1 (second series), hits give low values 1.02 | locus YHR079C, strain IRE1, hits give low values 0.973 | locus YHR094C, strain hxt1, hits give low values 1 | locus YHR129C, strain ARP1, hits give low values 1.01 | locus YHR142W, strain chs7, hits give low values 1.01 | locus YHR200W, strain rpn10, hits give low values 1.01 | locus YIL066C, strain RNR3, hits give low values 1.01 | locus YIL073C, strain SPO22, hits give low values 1.05 | locus YIL125W, strain kgd1, hits give low values 0.994 | locus YIR030C, strain dcg1, hits give low values 1.02 | locus YJL092W, strain hpr5, hits give low values 1.01 | locus YJL095W, strain BCK1 (second series), hits give low values 1.01 | locus YJL095W, strain BCK1, hits give low values 0.983 and 0.99 | locus YJL115W, strain asf1, hits give low values 0.992 | locus YJL129C, strain trk1, hits give low values 0.986 | locus YJL134W, strain LCB3, hits give low values 1 | locus YJL154C, strain vps35, hits give low values 1 | locus YJL164C, strain tpk1, hits give low values 0.991 | locus YJL166W, strain qcr8, hits give low values 1.01 | locus YJL168C, strain set2, hits give low values 1.01 | locus YJL187C, strain SWE1 (second series), hits give low values 1 | locus YJL187C, strain SWE1, hits give low values 1.01 | locus YJR043C, strain POL32, hits give low values 0.995 | locus YJR066W, strain TOR1, hits give low values 0.952
